# Compound activity deposited in PubChem BioAssay by National Center for Advancing Translational Sciences (NCATS).
# DT40 TDP1 CPT: DT40-hTDP1 cell growth loss with CPT. chicken DT40 Tdp1-/-;hTDP1 cells + 20 nM CPT, ATP luminescence, 48 h. Potency, µM (doses to about 46.2 µM), without a hit: at the highest dose activity change, negative = growth inhibition, actives largely listed as inhibitors. hit rate 12% among 420,000; also: potency is read from the fitted curve at half-maximal effect; nearly all actives have a fitted effect of over 55% in size
#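 Cell growth measured by CellTiter-Glo luminescence after a minimum 48 h, 37 C compound exposure with 20 nM CPT in Tdp1-knockout DT40 cells stably expressing hTDP1, seeded 400/well; qHTS titration format.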
# TDP1 cell noCPT: qHTS for Inhibitors of human tyrosyl-DNA phosphodiesterase 1 (TDP1): qHTS in cells in absence of CPT; DT40 Tdp1-/- hTDP1 cells, no CPT, ATP luminescence, 48 h; Potency, µM (series often up to 46.2 µM), for inactives: at the highest dose activity change, negative = growth inhibition, usual class: inhibitors; hit rate 15% among 420,000; also: potency is read from the fitted curve at half-maximal effect; nearly all actives have a fitted effect of over 55% in size
#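 Growth kinetics read by CellTiter-Glo luminescence after ≥48 hr at 37 °C. Cells: DT40 Tdp1-/- stably carrying human TDP1, 400 per well, compound exposure in the absence of CPT (DMSO vehicle).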
# HT1080NT lethal: kills 2HG-producing HT-1080-NT fibrosarcoma cells; HT-1080-NT fibrosarcoma viability, CellTiter-Glo ATP luminescence, 48 h; Potency, µM (titrated, usually from 46.1 µM), for inactives: at the highest dose activity, negative = less viability, most hits filed as cytotoxic; hit rate 1.6% among 360,000; AID 686970;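 also: NT is the 2HG producing partner of a matched IDH1 knockdown line; potency is read from the fitted curve at half-maximal effect; 0% = DMSO-treated cells and -100% = media-only wells without cells; nearly all actives have a fitted effect of over 55% in size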
#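 Fibrosarcoma NT cells, 750 per well in 5% FBS RPMI, were exposed to compound for 48 hours. Viability: CellTiter-Glo luminescence.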
# HT1080 IDH1KD tx: toxicity to HT-1080 IDH1 knockdown cells (counter line); HT-1080 IDH1 knockdown viability, ATP luminescence, 48 h; AID 686971; Potency, µM (top dose mostly 46.1 µM), for inactives: at the highest dose activity, negative = toxicity, actives largely listed as cytotoxic; hit rate 2% among 360,000;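 also: potency is read from the fitted curve at half-maximal effect; 0% = DMSO wells and -100% = cell-free medium wells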
#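 Assay cells: HT-1080 with IDH1 knockdown, 750 per well, RPMI/5% FBS. Exposure: 48 h at 37 °C following 2 h pre-incubation. Read: CellTiter-Glo luminescence; fitted concentration-response, curve class assigned.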
# IL1B secr inh: inhibitors of inflammasome signaling (IL-1 beta secretion); hit rate 4.7% among 360,000; THP-1 LPS/ATP IL-1B secretion, AlphaLISA, 16 h; active compounds read low; activity change, % at 57.5 µM; in the data active = activity change below about -50%; inconclusive = mostly about -30% to -49%
#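 THP-1 cells pretreated 1 hr with compounds (up to 57.5 uM final), then stimulated with LPS (250 ng/mL final) plus ATP (1.25 mM final); secreted IL-1B measured by AlphaLISA after 16 hr, decreased signal indicating inhibition.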
# Starred values were filed as active, the others as inactive; ? = inconclusive; · = no result given; ! = repeats disagree; [ ] = remark or other dose. Rows were chosen to be rich in hits. Some 19% of all compounds tested hit in one or more screens of this group. Unless noted, calls follow the shape of the dose curve; as a rule, active = well fitted curve in the direction sought with a large enough effect; inconclusive = small, poorly fitted or top-dose-only effect, or another doubt; inactive = no such curve, though single readings can be large; an effect the other way counts as inactive or inconclusive. Unless noted, % is scaled to controls: 0 for no effect and ±100 for the full control effect.
SMILES,DT40 TDP1 CPT,TDP1 cell noCPT,HT1080NT lethal,HT1080 IDH1KD tx,IL1B secr inh
COc1ccc(Br)cc1CNC(=O)Cn1ncn2nc(-c3cccs3)cc2c1=O,11.6µM*,13µM*,·,·,·
Cc1cc(Nc2cc(F)ccc2C)nc(-n2nc(C)cc2C)n1,5.17µM*,5.17µM*,·,·,·
O=C(CSc1ccc(Cl)cc1)N/N=C/c1cccnc1,5.4%,-19.9%,19.7%,12.0%,-5.5
Cc1cccc(NC(=O)COc2ccccc2)c1,-23.4%,-0.5%,21.3%,8.7%,1.6
Cc1nn(Cc2ccc(Cl)cc2)c(C)c1NC(=O)c1c(-c2ccccc2)noc1C,16.4µM*,-29.9%,-14.7%,-17.2%,3.6
Cc1ccc(Cl)cc1NC(=O)COC(=O)CC1CC2CCC1C2 (stereo not drawn),-21.0%,0.4%,9.4%,9.8%,10.1
CN(C)c1ccc(C=c2c3ccccc3n3c2cc(-c2ccc(Cl)cc2)[n+]3C)cc1,4.11µM*,4.61µM*,?,?,-119.2*
COc1ccc(C)cc1NS(=O)(=O)c1cc(Br)cc2c1N(C(C)=O)C(C)C2 (stereo not drawn),?,18.4µM*,·,·,·
CCNC(=O)CN1C(=O)NC(Cc2ccccc2)(Cc2ccccc2)C1=O,0.7%,0.0%,-3.1%,16.1%,-1.3
Cc1ccc(C(=O)c2oc3ccccc3c2NC(=O)c2cc(=O)c3cc(C)ccc3o2)cc1,-9.7%,-10.3%,·,·,·
CCC/C=C/c1ccc(CN2C(C)C(=O)N(Cc3cn(CCOCOC)nn3)CCS2(=O)=O)cc1 (stereo not drawn),-12.7%,?,1.2%,10.1%,12.4
COc1ccc2oc(-c3ccccc3)c(C(=O)N3CCOCC3)c2c1,16.4µM*,13µM*,-6.4%,-1.5%[9.24 µM],-8.0
Cc1ccc(NC(=O)Cc2coc3c(C)c(C)ccc23)cc1Cl,-26.0%,-25.4%,·,·,·
O=C(CN(c1ccc(F)cc1)S(=O)(=O)c1ccccc1)NCc1ccco1,-24.1%,?,-0.3%,2.7%,-7.9
COC(=O)[C@@]12CCCCN1[C@H](c1ccc(-c3cc(C(C)=O)cs3)c(OC)c1)[C@H]1C(=O)N(C)C(=O)[C@H]12,4.11µM*,2.91µM*,15.3%,6.6%,5.3
COc1cccc(CC(NC(C)=O)C(=O)NC2CCN(C(=O)c3ccc(Cl)cc3)CC2)c1 (stereo not drawn),-21.9%,5.8µM*,25.2%,11.3%,-5.2
CCOC(=O)/C(C#N)=C\c1cc(OC)c(OC)cc1[N+](=O)[O-],?,?,-12.2%,-18.8%,0.0
C=CCn1c(=O)c(C(=O)NCc2ccc3c(c2)OCO3)c(O)c2cc(OC)c(OC)cc21,?,18.4µM*,20.4%,15.0%,-21.5
C(/CCc1ccccc1)=N\Nc1nc2ccccc2[nH]1,?,18.4µM*,?,?,19.9
O=C(O)CCC(=O)OCC1CCCO1 (stereo not drawn),0.2%,-1.2%,-6.1%,-0.2%,-10.2
COc1cc2c(cc1OC)-c1cc(N3CCc4ccccc43)nc(=O)n1CC2,?,?,19.0%,-10.4%,-65.7*
Cc1ccc(C(=O)COC(=O)C(Cc2c[nH]c3ccccc23)NC(=O)c2ccc(C(C)(C)C)cc2)cc1 (stereo not drawn),18.4µM*,23.1µM*,·,·,·
Cc1cc2c(cc1C)CSC(c1c(O)ccc3ccccc13)SC2,?,?,23.1µM*,?,-78.2*
CSc1nc(N)n2nc(-c3ccc(Cl)cc3)cc2n1,3.8%,-25.3%,?,-27.7%,4.1
C=CCc1cccc(/C=N/NC(=O)CCC(=O)Nc2ccc(C)cc2)c1O,14.6µM*,10.3µM*,-30.0%,?,59.6
SMILES,DT40 TDP1 CPT,TDP1 cell noCPT,HT1080NT lethal,HT1080 IDH1KD tx,IL1B secr inh
Cn1cccc1-c1cc(C(=O)N/N=C/c2cc(Br)ccc2O)[nH]n1,5.8µM*,4.11µM*,?,?,111.3
CS(=O)(=O)Nc1nnc(SCC(=O)Nc2cccc([N+](=O)[O-])c2)s1,14.1%,2.9%,12.1%,15.3%,-15.6
Cc1ccccc1-c1noc(CSc2nnc(Cc3ccccc3)n2-c2ccc(F)cc2)n1,?,9.2µM*,·,·,·
CC1=N/C(=C\c2ccc([N+](=O)[O-])cc2)C(=O)N1c1ccc(Br)c(C)c1,11.6µM*,5.8µM*,-1.7%,1.0%,-19.5
Clc1ccc(CN2CCC(CNc3ncnc4onc(-c5ccc(Cl)cc5)c34)CC2)cc1,?,23.1µM*,·,·,·
Cc1ccc(NC(=O)CCC(=O)N/N=C/c2ccc(O)cc2O)cc1,14.6µM*,16.4µM*,?,?,175.1
Cc1ccccc1-c1cc(C(=O)O)nn1CC1CC(c2cccc([N+](=O)[O-])c2)=NO1 (stereo not drawn),11.8%,-4.1%,-28.4%,-1.0%,-2.1
COc1ccc(CNC(=O)c2cnn(-c3ccc(C)cc3)c2C2CCN(C(=O)OC(C)(C)C)CC2)cc1,9.2µM*,20.6µM*,·,·,·
COc1ccc(N=C2SC(CC(=O)Nc3ccccc3)C(=O)N2Cc2ccccn2)cc1 (stereo not drawn),29.1µM*,23.1µM*,-26.7%,-8.2%,-67.0*
COc1ccc(C(=O)CC(=O)C(=O)Nc2ccccc2C(F)(F)F)cc1,10.3µM*,6.51µM*,-18.1%,?,19.4
CC(=O)Nc1cc(-c2ccc(CO)cc2)cn2c(-c3cccc(C(F)(F)F)c3)cnc12,18.4µM*,23.1µM*,-29.1%,?,-27.1
CCNS(=O)(=O)c1ccc(CCC(=O)NCc2ccc3c(c2)OCO3)cc1,-1.4%,3.3%,1.9%,6.5%,1.6
COc1ccc(C)cc1S(=O)(=O)N1CCN(C/C=C/c2ccccc2)CC1,?,14.6µM*,-3.6%,-4.9%,-1.5
O=C1CNC(=O)/C1=C/c1ccc(Br)cc1,0.6%,-25.9%,15.9%,13.1%,-3.7
COc1cc2c(cc1OC)CN(CCC(C)c1ccc(Cl)cc1)CC2 (stereo not drawn),14.6µM*,16.4µM*,-38.4%,14.6µM*,-21.3
CC(C)CCN(C(=O)Nc1ccc(Cl)c(Cl)c1)C1CCN(C(C)C)CC1,14.6µM*,14.6µM*,·,·,·
Cc1ccc(CNC(=S)Nc2ccc(NS(=O)(=O)c3ccc(C)cc3)cc2)cc1,?,23.1µM*,-28.7%,?,-0.2
N#C/C(C(=O)N1CCOCC1)=c1/s/c(=C\c2ccccn2)c(=O)n1-c1ccccc1,4.5%,3.1%,8.6%,-0.8%,4.5
Cc1nn(C)c(C)c1S(=O)(=O)N1CCCC(C(=O)N2CCN(c3ccccc3)CC2)C1 (stereo not drawn),16.4µM*,23.1µM*,-1.5%,1.6%,16.3
CC(=O)Nc1sc(N)nc1-c1ccccc1,3.1%,-18.1%,2.1%,7.6%,30.2
Cc1nnc(N2CCC(C(=O)NC3CCCCC3)CC2)c2nn(-c3ccccc3)c(C)c12,-6.5%,3.1%,·,·,·
CCN(CC)c1ccc(NC(=O)CCCN2C(=O)C(c3ccccc3)Oc3cccnc32)c(C)c1 (stereo not drawn),18.4µM*,10.3µM*,·,·,·
Cc1ccc(OCCn2cnc3cc([N+](=O)[O-])ccc3c2=O)cc1,?,?,-12.4%,-25.2%,15.8
